In all, about 5,500 compounds went through this assay and about 2,000 (36%) were called active. Roughly 18% stayed inconclusive and do not appear here. No stated cut-off is given here; in the data, active means normalized growth mostly below about 0.91 (no sharp cut-off); inconclusive means no clear call, values can overlap the other calls; inactive means mostly above about 0.92. Some of the results follow.
Assay: chemical genetic growth profiling, strain panel (AID 1159580);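 further: tested at 20 µM; growth read once vehicle control cultures reached saturation at 30 °C; 1 = growth at the plate median or of vehicle wells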
Conditions: growth OD

Measured: normalized growth

COc1cc(NS(=O)(=O)c2ccc(N)cc2)ncn1
inactive: S. cerevisiae deletion strains, locus YJR075W, strain HOC1, stronger effect = lower value 0.984 | S. cerevisiae deletion strains, locus YKL009W, strain mrt4, stronger effect = lower value 0.982 | S. cerevisiae deletion strains, locus YKL068W, stronger effect = lower value 0.986 | S. cerevisiae deletion strains, locus YKL085W, strain MDH1 (second series), stronger effect = lower value 0.991 | S. cerevisiae deletion strains, locus YKL085W, strain MDH1, stronger effect = lower value 0.991 | S. cerevisiae deletion strains, locus YKL160W, strain elf1, stronger effect = lower value 0.98 | S. cerevisiae deletion strains, locus YKL190W, strain CNB1, stronger effect = lower value 0.978 | S. cerevisiae deletion strains, locus YKR001C, strain vps1, stronger effect = lower value 0.986 | S. cerevisiae deletion strains, locus YKR026C, strain gcn3, stronger effect = lower value 0.968 | S. cerevisiae deletion strains, locus YKR091W, strain srl3, stronger effect = lower value 0.99 | S. cerevisiae deletion strains, locus YLL001W, strain dnm1, stronger effect = lower value 0.974 | S. cerevisiae deletion strains, locus YLL026W, stronger effect = lower value 0.985 | S. cerevisiae deletion strains, locus YLL041C, strain sdh2, stronger effect = lower value 0.982 | S. cerevisiae deletion strains, locus YLR027C, strain aat2, stronger effect = lower value 0.988 | S. cerevisiae deletion strains, locus YLR039C, strain RIC1, stronger effect = lower value 1.02 | S. cerevisiae deletion strains, locus YLR058C, strain SHM2, stronger effect = lower value 0.972 | S. cerevisiae deletion strains, locus YLR102C, strain apc9, stronger effect = lower value 0.986 | S. cerevisiae deletion strains, locus YLR113W, strain HOG1, stronger effect = lower value 0.949 | S. cerevisiae deletion strains, locus YLR221C, strain rsa3, stronger effect = lower value 0.985 | S. cerevisiae deletion strains, locus YLR258W, strain gsy2, stronger effect = lower value 0.979 | S. cerevisiae deletion strains, locus YLR262C, strain YPT6 (second series), stronger effect = lower value 0.985 | S. cerevisiae deletion strains, locus YLR262C, strain YPT6, stronger effect = lower value 1.02 | S. cerevisiae deletion strains, locus YLR268W, strain sec22, stronger effect = lower value 0.948 | S. cerevisiae deletion strains, locus YLR320W, strain mms22, stronger effect = lower value 0.979 | S. cerevisiae deletion strains, locus YLR330W, strain CHS5, stronger effect = lower value 0.998 | S. cerevisiae deletion strains, locus YLR342W, strain FKS1 (second series), stronger effect = lower value 1.04 | S. cerevisiae deletion strains, locus YLR342W, strain FKS1, stronger effect = lower value 1.02 | S. cerevisiae deletion strains, locus YLR357W, strain rsc2, stronger effect = lower value 0.93 | S. cerevisiae deletion strains, locus YLR370C, strain arc18, stronger effect = lower value 0.979 | S. cerevisiae deletion strains, locus YLR371W, strain rom2, stronger effect = lower value 0.992 | S. cerevisiae deletion strains, locus YLR384C, strain iki3, stronger effect = lower value 0.974 | S. cerevisiae deletion strains, locus YLR418C, strain cdc73, stronger effect = lower value 0.983 | S. cerevisiae deletion strains, locus YML016C, strain PPZ1, stronger effect = lower value 0.992 | S. cerevisiae deletion strains, locus YML032C, strain rad52, stronger effect = lower value 0.991 | S. cerevisiae deletion strains, locus YML120C, strain ndi1, stronger effect = lower value 1.01 | S. cerevisiae deletion strains, locus YML124C, strain tub3, stronger effect = lower value 0.988 | S. cerevisiae deletion strains, locus YMR058W, strain fet3, stronger effect = lower value 0.993 | S. cerevisiae deletion strains, locus YMR078C, strain ctf18, stronger effect = lower value 0.981 | S. cerevisiae deletion strains, locus YMR125W, strain sto1, stronger effect = lower value 0.963 | S. cerevisiae deletion strains, locus YMR129W, stronger effect = lower value 0.996 | S. cerevisiae deletion strains, locus YMR205C, strain PFK2, stronger effect = lower value 0.992 | S. cerevisiae deletion strains, locus YMR223W, strain ubp8, stronger effect = lower value 0.981 | S. cerevisiae deletion strains, locus YMR231W, strain pep5, stronger effect = lower value 0.975 | S. cerevisiae deletion strains, locus YMR263W, strain SAP30, stronger effect = lower value 0.982 | S. cerevisiae deletion strains, locus YMR307W, strain GAS1, stronger effect = lower value 1.1 | S. cerevisiae deletion strains, locus YNL067W, strain RPL9B, stronger effect = lower value 0.981 | S. cerevisiae deletion strains, locus YNL071W, strain lat1, stronger effect = lower value 0.969 | S. cerevisiae deletion strains, locus YNL153C, strain GIM3, stronger effect = lower value 0.965 | S. cerevisiae deletion strains, locus YNL183C, strain NPR1, stronger effect = lower value 0.933 | S. cerevisiae deletion strains, locus YNL209W, strain ssb2, stronger effect = lower value 0.975 | S. cerevisiae deletion strains, locus YNL233W, strain BNI4, stronger effect = lower value 0.987 | S. cerevisiae deletion strains, locus YNL248C, strain rpa49, stronger effect = lower value 0.931 | S. cerevisiae deletion strains, locus YNL250W, strain rad50, stronger effect = lower value 0.979 | S. cerevisiae deletion strains, locus YNL271C, strain bni1, stronger effect = lower value 0.992 | S. cerevisiae deletion strains, locus YNL298W, strain CLA4, stronger effect = lower value 0.983 | S. cerevisiae deletion strains, locus YNL307C, strain MCK1, stronger effect = lower value 0.979 | S. cerevisiae deletion strains, locus YNL322C, strain KRE1 (second series), stronger effect = lower value 0.955 | S. cerevisiae deletion strains, locus YNL322C, strain KRE1, stronger effect = lower value 0.991 | S. cerevisiae deletion strains, locus YNR049C, strain mso1, stronger effect = lower value 0.979 | S. cerevisiae deletion strains, locus YNR052C, strain pop2, stronger effect = lower value 0.987 | S. cerevisiae deletion strains, locus YOL006C, strain TOP1, stronger effect = lower value 0.965 | S. cerevisiae deletion strains, locus YOL012C, strain htz1 1.08 | S. cerevisiae deletion strains, locus YOL147C, strain pex11, stronger effect = lower value 0.982 | S. cerevisiae deletion strains, locus YOR001W, strain rrp6, stronger effect = lower value 0.998 | S. cerevisiae deletion strains, locus YOR061W, strain CKA2, stronger effect = lower value 0.961 | S. cerevisiae deletion strains, locus YOR069W, strain VPS5, stronger effect = lower value 0.992 | S. cerevisiae deletion strains, locus YOR070C, strain gyp1, stronger effect = lower value 0.984 | S. cerevisiae deletion strains, locus YOR080W, strain dia2, stronger effect = lower value 0.977 | S. cerevisiae deletion strains, locus YOR083W, strain WHI5, stronger effect = lower value 0.989 | S. cerevisiae deletion strains, locus YOR106W, strain vam3, stronger effect = lower value 0.981 | S. cerevisiae deletion strains, locus YOR136W, strain idh2, stronger effect = lower value 0.981 | S. cerevisiae deletion strains, locus YOR144C, strain elg1, stronger effect = lower value 0.982 | S. cerevisiae deletion strains, locus YOR184W, strain ser1, stronger effect = lower value 0.989 | S. cerevisiae deletion strains, locus YOR231W, strain MKK1, stronger effect = lower value 0.97 | S. cerevisiae deletion strains, locus YOR265W, strain rbl2, stronger effect = lower value 0.991 | S. cerevisiae deletion strains, locus YOR270C, strain vph1, stronger effect = lower value 0.95 | S. cerevisiae deletion strains, locus YOR290C, strain snf2, stronger effect = lower value 0.976 | S. cerevisiae deletion strains, locus YOR316C, strain cot1, stronger effect = lower value 0.982 | S. cerevisiae deletion strains, locus YPL051W, strain arl3, stronger effect = lower value 0.981 | S. cerevisiae deletion strains, locus YPL055C, strain LGE1, stronger effect = lower value 0.92 | S. cerevisiae deletion strains, locus YPL078C, strain atp4, stronger effect = lower value 0.988 | S. cerevisiae deletion strains, locus YPL106C, strain sse1, stronger effect = lower value 0.969 | S. cerevisiae deletion strains, locus YPL240C, strain hsp82, stronger effect = lower value 0.997 | S. cerevisiae deletion strains, locus YPL256C, strain CLN2, stronger effect = lower value 0.974 | S. cerevisiae deletion strains, locus YPR119W, strain clb2, stronger effect = lower value 0.982 | S. cerevisiae deletion strains, locus YPR141C, strain kar3, stronger effect = lower value 0.97 | S. cerevisiae deletion strains, locus YPR163C, strain tif3, stronger effect = lower value 0.985 | S. cerevisiae deletion strains, locus YPR167C, strain met16, stronger effect = lower value 0.994 | S. cerevisiae deletion strains, strain wtn01, stronger effect = lower value 0.981 | S. cerevisiae strains, strain wild type, stronger effect = lower value 0.981

— PubChem BioAssay AID1159580 (chemical genetic matrix, 2015)
